MsrA act: activators of bovine methionine sulfoxide reductase A; actives 0.3% (n = 360,000); activation, % at 10.6 µM; purified bovine MsrA, absorbance read-out; in the data active = activation above about 7.5%;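 also: 0% = vehicle and 100% = reference activator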
sPLA2-III inh: Blocks human group III sPLA2 activity; Q9NZ20; AID 743126; QFRET BODIPY PC-A2 liposome hydrolysis, fluorescence; inhibition, % at 12.2 µM; actives 0.56% (n = 370,000);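 active = inhibition above mean plus 3 SD of compounds lying within the high and low control bounds, cut at about 19% in these data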;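 also: 0% = median of test compound wells and 100% = no enzyme DMSO wells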
Target sequence (Q9NZ20 whole entry, looked up): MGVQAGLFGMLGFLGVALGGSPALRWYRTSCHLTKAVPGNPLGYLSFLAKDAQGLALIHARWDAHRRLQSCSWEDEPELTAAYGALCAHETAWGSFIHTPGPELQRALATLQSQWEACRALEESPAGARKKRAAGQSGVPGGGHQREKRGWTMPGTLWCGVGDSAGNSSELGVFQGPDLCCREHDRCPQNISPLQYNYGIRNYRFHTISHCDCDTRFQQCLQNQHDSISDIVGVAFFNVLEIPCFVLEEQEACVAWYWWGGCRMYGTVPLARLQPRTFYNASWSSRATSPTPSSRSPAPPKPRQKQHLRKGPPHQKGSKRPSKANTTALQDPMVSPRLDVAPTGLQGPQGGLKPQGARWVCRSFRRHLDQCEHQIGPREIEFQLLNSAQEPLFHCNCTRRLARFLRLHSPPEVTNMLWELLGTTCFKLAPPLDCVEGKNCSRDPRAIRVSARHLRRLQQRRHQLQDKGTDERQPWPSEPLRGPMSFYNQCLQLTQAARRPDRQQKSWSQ
MsrA inhibitor: inhibits bovine methionine sulfoxide reductase A; actives 0.75% (n = 360,000); purified bovine MsrA, absorbance read-out; inhibition, % at 15.5 µM; in the data active = inhibition above about 4.5%;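 also: 0% = vehicle wells with enzyme and 100% = reference inhibitor wells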
PG9 binder: PG9 antibody binding by small molecule; TR-FRET gp120-PG9 antibody binding; inhibition, % at 6.7 µM; actives 0.43% (n = 360,000); in the data active = inhibition above about 8.5%
rCAG binder: molecules binding r(CAG) RNA repeats. inhibition, % at 3 µM. actives 1.3% (n = 370,000). AID 651821. r(CAG) RNA repeat, TO-PRO-1 dye displacement fluorescence;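 active = inhibition above the plate cutoff, the mean of all test compounds on that plate plus 3 SD, cut at about 35% in these data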;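 also: 0% = DMSO alone and 100% = 100 µM mitoxantrone as full dye displacement; higher means more dye released from RNA so lower well fluorescence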
rCAG bind conf: r(CAG) RNA repeat binding, confirmation; shares compounds with rCAG binder; TO-PRO-1 dye displacement fluorescence; inhibition, % at 3 µM; actives 70% (n = 4,300); AID 652065;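 active = inhibition above a per-plate cutoff, the mean inhibition of sample wells plus 3 SD, cut at about 35% in these data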;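 also: loss of TO-PRO-1 fluorescence as compound displaces dye from 1x1 AA loop RNA; 0% = DMSO only wells and 100% = 100 µM mitoxantrone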
DNA CAG counter: disrupts DNA CAG TO-PRO-1 complex, flagging rCAG hits; shares compounds with rCAG binder; inhibition, % at 3 µM; actives 94% (n = 4,300); d(CAG) DNA oligo TO-PRO-1 dye displacement, fluorescence; AID 652068;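 active = inhibition above its plate's cutoff, the mean test-well inhibition plus 3 SD, cut at about 4.8% in these data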;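 also: 0% = DNA dye mix with DMSO and 100% = 100 µM mitoxantrone; hits displace the dye from DNA and so lower well fluorescence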
* = called active by the depositor. Shown are actives, neighbours in structure and some others; about 3.2% of the full set was active somewhere.

Results for CCC(C)N(C(=O)c1oc(=O)c2ccccc2c1-c1ccc(C)cc1)C(C)CC (stereo not given) ?
sPLA2-III inh: 16.3; rCAG binder: 2.4

How did C/C=C1\NC(=O)[C@H](C)NC(=O)[C@@H](NC(=O)[C@@H](Cc2ccc(O)cc2)NC(=O)[C@@H](NC(=O)/C(C)=C/C)C(C)C)[C@@H](C)OC(=O)[C@H](CCCCc2ccc(O)cc2)NC(=O)[C@@H](CCC(=O)O)NC1=O do in these assays?
MsrA act: -3.0; sPLA2-III inh: -6.7; MsrA inhibitor: -1.1; PG9 binder: -1.1; rCAG binder: 35.8*; rCAG bind conf: 34.2; DNA CAG counter: 6.7*

Results for CC(=O)NS(=O)(=O)c1ccc(NC(=O)c2cc(-c3ccc(C)c(C)c3)nc3ccccc23)cc1 ?
MsrA act: -0.9; sPLA2-III inh: -32.6; MsrA inhibitor: 0.6; PG9 binder: -1.4; rCAG binder: 76.7*; rCAG bind conf: 70.5*; DNA CAG counter: 36.8*

What do the screens show for `Fc1ccc(-c2cc(-c3nnc4sc(-c5cccs5)nn34)[nH]n2)cc1`?
sPLA2-III inh: -15.2; rCAG binder: 14.1

Results for Cc1cc(/C=C2\SC(=S)NC2=O)c(C)[nH]1 ?
MsrA act: -9.3; sPLA2-III inh: 7.3; MsrA inhibitor: 0.1; PG9 binder: -11.1; rCAG binder: 34.6*; rCAG bind conf: 21.1; DNA CAG counter: 6.9*

Results for Cc1ccc(S(=O)(=O)NN2C(=O)/C(=C/c3ccccn3)SC2=S)cc1 ?
MsrA act: 6.1; sPLA2-III inh: -5.5; MsrA inhibitor: 1.2; PG9 binder: -1.8; rCAG binder: 44.6*; rCAG bind conf: 35.2*; DNA CAG counter: 8.5*

What do the screens show for `CC1CCc2sc(NC(=O)C3CC(Cl)=CCC3C(=O)O)c(C#N)c2C1` (stereo not given)?
MsrA act: -4.9; sPLA2-III inh: -17.9; MsrA inhibitor: 2.4; PG9 binder: -2.3; rCAG binder: 49.0*; rCAG bind conf: 42.1*; DNA CAG counter: 12.6*

Results for CCOc1ccccc1CNC(=O)c1ccc(NC(=O)C2=CSCCO2)cc1 ?
MsrA act: -7.1; sPLA2-III inh: -11.4; MsrA inhibitor: 0.6; PG9 binder: -3.7; rCAG binder: -1.4

What do the screens show for `Cc1ccc(/C=C2\SC(=S)N(CCC(=O)NNC(=O)c3ccc(O)cc3)C2=O)cc1`?
MsrA act: -3.9; sPLA2-III inh: -9.1; MsrA inhibitor: 1.5; PG9 binder: 0.9; rCAG binder: 13.7

Results for CCc1cc(C(=O)O)c(NC(=O)C(c2ccccc2)c2ccccc2)s1 ?
MsrA act: -0.6; sPLA2-III inh: -26.9; MsrA inhibitor: -0.4; PG9 binder: 0.8; rCAG binder: 41.4*; rCAG bind conf: 36.0*; DNA CAG counter: 8.4*

How did CNc1cncc(-c2cccc(C(C)=O)c2)n1 do in these assays?
MsrA act: -3.2; sPLA2-III inh: 15.8; MsrA inhibitor: 3.7; PG9 binder: 1.1; rCAG binder: 2.5

What do the screens show for `CN(C)Cc1ccccc1Sc1ccc2c(c1)CCCC2`?
MsrA act: -0.8; sPLA2-III inh: -3.5; MsrA inhibitor: -1.5; PG9 binder: -1.4; rCAG binder: -0.3

Results for O=C(O)CCn1cc(C2CC(c3ccccc3)=NN2c2ccccc2)c(-c2ccccc2)n1 (stereo not given) ?
MsrA act: -5.6; sPLA2-III inh: -12.2; MsrA inhibitor: 1.2; PG9 binder: 2.6; rCAG binder: 54.9*; rCAG bind conf: 61.6*; DNA CAG counter: 21.7*

How did COC(=O)[C@]1(CNC(=O)c2cc(F)ccc2F)CC(=O)N(C)[C@@H]1c1ccccc1 do in these assays?
sPLA2-III inh: 2.9; rCAG binder: 0.3

What do the screens show for `O=c1ccc(-c2ccc(S(=O)(=O)N3CCN(c4cccc(Cl)c4)CC3)o2)n[nH]1`?
MsrA act: 3.2; sPLA2-III inh: 1.4; MsrA inhibitor: -2.4; PG9 binder: 3.3; rCAG binder: 3.9

Results for NS(=O)(=O)c1ccc2c(c1)C1C=CCC1C(C1CC=CCC1)N2 (stereo not given) ?
MsrA act: -2.3; sPLA2-III inh: 0.4; MsrA inhibitor: 1.2; PG9 binder: 0.8; rCAG binder: 61.7*; rCAG bind conf: 26.2; DNA CAG counter: 13.9*

How did Cc1ccc([C@H]2C(C(=O)O)=C[C@@H](C(C)(C)C)N2S(=O)(=O)c2ccc(C)cc2)cc1 do in these assays?
MsrA act: 1.3; sPLA2-III inh: -8.9; MsrA inhibitor: 1.5; PG9 binder: -0.8; rCAG binder: 41.6*; rCAG bind conf: 34.1; DNA CAG counter: 11.9*

Compound activity as filed in PubChem.
